Assay [1] addresses Insulin receptor (Homo sapiens) (UniProt P06213). The conditions noted are these: at 10 µM.
Assay [2] shares this target. The conditions noted are these: at 1 µM.
The target is the same in assay [3]. The settings on record: at 10 µM. The source holds these as a separate data set.
The target in assay [4] is Interleukin-1 receptor-associated kinase 1 (Homo sapiens) (UniProt P51617). The conditions noted are these: at 1 µM.
For assay [5] the target is unchanged. The settings on record: at 10 µM.
In assay [6] the target is T1, Interleukin-1 receptor-associated kinase 4 (Homo sapiens) (UniProt Q9NWZ3).
T1 sequence (whole entry): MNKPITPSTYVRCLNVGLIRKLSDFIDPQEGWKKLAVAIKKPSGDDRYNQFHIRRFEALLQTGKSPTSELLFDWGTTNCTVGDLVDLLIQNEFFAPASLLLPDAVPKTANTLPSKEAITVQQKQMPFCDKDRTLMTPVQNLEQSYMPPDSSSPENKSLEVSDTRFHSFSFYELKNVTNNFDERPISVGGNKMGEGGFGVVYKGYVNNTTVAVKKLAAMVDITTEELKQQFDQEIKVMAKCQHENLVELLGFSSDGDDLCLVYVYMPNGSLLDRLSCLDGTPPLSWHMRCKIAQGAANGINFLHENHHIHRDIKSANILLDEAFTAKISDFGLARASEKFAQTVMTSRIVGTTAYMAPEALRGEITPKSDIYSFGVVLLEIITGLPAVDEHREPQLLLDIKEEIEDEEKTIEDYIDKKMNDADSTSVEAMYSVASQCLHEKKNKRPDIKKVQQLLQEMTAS
The conditions noted are these: at 1 µM.

Assay [7] deals with T1, Interleukin-1 receptor-associated kinase 4 (Homo sapiens). The conditions noted are these: at 10 µM.
Assay [8] deals with Insulin receptor-related protein (Homo sapiens) (UniProt P14616). The settings on record: at 1 µM.
The target is the same in assay [9]. The settings on record: at 10 µM.
In assay [10] the target is T2, Tyrosine-protein kinase ITK/TSK (Homo sapiens) (UniProt Q08881).
T2 sequence (whole entry): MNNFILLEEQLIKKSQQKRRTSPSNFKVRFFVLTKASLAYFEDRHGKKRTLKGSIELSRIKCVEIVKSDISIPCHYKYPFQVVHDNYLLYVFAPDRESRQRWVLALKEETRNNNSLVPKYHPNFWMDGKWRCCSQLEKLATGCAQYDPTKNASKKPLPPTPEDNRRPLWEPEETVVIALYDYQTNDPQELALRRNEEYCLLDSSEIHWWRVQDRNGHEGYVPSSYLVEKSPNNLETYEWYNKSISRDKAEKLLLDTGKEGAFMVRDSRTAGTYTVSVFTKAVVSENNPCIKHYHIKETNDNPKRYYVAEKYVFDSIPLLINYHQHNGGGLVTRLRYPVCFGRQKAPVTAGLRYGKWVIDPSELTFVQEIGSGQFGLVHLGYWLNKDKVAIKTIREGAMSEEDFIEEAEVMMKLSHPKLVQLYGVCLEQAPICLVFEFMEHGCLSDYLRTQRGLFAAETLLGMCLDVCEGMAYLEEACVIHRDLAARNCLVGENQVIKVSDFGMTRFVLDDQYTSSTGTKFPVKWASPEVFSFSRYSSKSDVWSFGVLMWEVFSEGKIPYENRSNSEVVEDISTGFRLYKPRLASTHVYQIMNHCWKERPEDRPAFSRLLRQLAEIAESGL
The conditions noted are these: at 1 µM.

Assay [11] deals with T2, Tyrosine-protein kinase ITK/TSK (Homo sapiens). The settings on record: at 10 µM.
The target of assay [12] is Tyrosine-protein kinase JAK2 (Homo sapiens) (UniProt O60674). The conditions noted are these: at 1 µM.
The target is the same in assay [13]. The conditions noted are these: at 10 µM.
In assay [14] the target is T3, Tyrosine-protein kinase JAK3 (Homo sapiens) (UniProt P52333).
T3 sequence (whole entry): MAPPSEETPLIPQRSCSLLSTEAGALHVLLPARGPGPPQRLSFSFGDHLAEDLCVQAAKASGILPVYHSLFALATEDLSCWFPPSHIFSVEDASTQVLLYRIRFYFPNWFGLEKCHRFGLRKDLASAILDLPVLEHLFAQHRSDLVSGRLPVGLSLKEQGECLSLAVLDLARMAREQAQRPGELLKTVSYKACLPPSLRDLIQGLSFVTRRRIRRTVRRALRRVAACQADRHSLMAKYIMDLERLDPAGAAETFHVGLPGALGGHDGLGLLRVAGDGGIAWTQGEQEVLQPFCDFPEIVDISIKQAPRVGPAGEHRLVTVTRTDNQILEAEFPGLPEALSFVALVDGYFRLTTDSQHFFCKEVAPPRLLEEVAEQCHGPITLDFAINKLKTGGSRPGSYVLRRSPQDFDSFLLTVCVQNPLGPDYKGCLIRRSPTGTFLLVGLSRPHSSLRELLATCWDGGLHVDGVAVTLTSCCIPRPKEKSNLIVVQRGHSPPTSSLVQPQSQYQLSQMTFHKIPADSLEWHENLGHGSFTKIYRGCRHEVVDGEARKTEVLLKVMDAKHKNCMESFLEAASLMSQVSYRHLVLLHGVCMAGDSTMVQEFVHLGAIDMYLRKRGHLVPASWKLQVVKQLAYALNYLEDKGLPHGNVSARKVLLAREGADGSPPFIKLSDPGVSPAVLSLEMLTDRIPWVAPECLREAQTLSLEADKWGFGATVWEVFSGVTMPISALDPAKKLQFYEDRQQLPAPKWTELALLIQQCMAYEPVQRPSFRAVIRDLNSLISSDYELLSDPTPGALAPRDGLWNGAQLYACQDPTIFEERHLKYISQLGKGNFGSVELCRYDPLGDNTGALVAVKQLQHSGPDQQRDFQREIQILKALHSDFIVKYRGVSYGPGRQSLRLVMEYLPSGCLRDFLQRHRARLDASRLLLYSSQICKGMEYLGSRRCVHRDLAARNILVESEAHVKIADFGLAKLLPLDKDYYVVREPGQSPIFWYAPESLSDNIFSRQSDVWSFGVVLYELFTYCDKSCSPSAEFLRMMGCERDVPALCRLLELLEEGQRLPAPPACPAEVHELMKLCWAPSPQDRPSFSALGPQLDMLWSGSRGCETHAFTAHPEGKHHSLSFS
The settings on record: at 1 µM.

Assay [15] has as its target T3, Tyrosine-protein kinase JAK3 (Homo sapiens). The conditions noted are these: at 10 µM.
For assay [16], the target named is Mitogen-activated protein kinase 8 (Homo sapiens) (UniProt P45983). The settings on record: at 1 µM.
For assay [17] the target is unchanged. The conditions noted are these: at 10 µM.
Assay [18] has as its target Mitogen-activated protein kinase 9 (Homo sapiens) (UniProt P45984). The settings on record: at 1 µM.
The target is the same in assay [19]. The conditions noted are these: at 10 µM.
Assay [20] concerns the target Mitogen-activated protein kinase 10 (Homo sapiens) (UniProt P53779). The conditions noted are these: at 1 µM.

Structures are written as SMILES.

Sequence of Mitogen-activated protein kinase 10 (Homo sapiens) (P53779 whole entry): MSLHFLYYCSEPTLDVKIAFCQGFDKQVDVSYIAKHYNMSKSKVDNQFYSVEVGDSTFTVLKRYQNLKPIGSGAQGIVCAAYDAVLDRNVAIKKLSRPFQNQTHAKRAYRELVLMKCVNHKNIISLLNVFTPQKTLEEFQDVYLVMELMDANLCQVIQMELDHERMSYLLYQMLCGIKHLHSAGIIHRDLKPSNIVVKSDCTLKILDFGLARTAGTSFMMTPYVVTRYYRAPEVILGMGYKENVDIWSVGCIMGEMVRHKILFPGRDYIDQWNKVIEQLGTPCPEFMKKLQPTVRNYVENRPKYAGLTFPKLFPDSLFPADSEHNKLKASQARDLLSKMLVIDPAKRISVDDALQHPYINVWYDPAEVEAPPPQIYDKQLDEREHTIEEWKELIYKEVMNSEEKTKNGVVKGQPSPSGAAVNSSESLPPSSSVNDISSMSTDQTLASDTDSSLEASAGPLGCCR
Sequence of Interleukin-1 receptor-associated kinase 1 (Homo sapiens) (P51617 whole entry, looked up): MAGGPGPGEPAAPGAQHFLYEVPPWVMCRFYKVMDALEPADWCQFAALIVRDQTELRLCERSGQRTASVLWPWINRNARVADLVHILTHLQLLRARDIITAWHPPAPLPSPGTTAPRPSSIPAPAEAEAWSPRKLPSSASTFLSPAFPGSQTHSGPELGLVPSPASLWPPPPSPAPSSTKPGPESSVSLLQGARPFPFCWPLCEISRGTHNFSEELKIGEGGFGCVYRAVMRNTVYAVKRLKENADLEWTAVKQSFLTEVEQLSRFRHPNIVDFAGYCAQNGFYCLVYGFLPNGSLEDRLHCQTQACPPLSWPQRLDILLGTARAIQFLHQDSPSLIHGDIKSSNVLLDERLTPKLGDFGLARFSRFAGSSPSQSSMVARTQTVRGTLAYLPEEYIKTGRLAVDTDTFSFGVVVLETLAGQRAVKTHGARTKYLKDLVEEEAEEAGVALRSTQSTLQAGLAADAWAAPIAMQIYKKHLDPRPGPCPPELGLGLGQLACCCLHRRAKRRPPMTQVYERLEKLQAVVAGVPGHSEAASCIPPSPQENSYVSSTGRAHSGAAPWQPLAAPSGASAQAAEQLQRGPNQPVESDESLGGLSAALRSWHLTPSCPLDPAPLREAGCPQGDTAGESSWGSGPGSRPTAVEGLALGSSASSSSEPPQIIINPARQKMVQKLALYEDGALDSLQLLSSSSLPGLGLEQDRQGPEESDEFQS
Sequence of Insulin receptor-related protein (Homo sapiens) (P14616 27-742 limits assumed): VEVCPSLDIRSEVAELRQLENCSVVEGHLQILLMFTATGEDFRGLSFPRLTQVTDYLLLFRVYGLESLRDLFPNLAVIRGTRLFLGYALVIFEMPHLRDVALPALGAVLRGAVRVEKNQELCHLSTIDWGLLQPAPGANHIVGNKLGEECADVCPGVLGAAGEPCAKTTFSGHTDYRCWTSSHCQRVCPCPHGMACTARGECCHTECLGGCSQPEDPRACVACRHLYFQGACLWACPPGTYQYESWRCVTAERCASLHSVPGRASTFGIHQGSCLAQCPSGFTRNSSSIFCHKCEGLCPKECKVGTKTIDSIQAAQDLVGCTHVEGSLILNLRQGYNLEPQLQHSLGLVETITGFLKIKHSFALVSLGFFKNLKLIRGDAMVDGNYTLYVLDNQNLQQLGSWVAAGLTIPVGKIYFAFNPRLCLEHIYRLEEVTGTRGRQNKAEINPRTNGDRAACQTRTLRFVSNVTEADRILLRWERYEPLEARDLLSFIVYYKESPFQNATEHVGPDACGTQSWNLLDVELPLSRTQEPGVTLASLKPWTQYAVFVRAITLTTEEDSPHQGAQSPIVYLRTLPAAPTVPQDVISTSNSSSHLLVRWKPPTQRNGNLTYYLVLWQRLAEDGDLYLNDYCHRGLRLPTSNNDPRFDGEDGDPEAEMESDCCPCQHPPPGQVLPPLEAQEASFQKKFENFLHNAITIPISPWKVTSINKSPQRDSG
Sequence of Insulin receptor-related protein (Homo sapiens) (P14616 747-1297 limits assumed): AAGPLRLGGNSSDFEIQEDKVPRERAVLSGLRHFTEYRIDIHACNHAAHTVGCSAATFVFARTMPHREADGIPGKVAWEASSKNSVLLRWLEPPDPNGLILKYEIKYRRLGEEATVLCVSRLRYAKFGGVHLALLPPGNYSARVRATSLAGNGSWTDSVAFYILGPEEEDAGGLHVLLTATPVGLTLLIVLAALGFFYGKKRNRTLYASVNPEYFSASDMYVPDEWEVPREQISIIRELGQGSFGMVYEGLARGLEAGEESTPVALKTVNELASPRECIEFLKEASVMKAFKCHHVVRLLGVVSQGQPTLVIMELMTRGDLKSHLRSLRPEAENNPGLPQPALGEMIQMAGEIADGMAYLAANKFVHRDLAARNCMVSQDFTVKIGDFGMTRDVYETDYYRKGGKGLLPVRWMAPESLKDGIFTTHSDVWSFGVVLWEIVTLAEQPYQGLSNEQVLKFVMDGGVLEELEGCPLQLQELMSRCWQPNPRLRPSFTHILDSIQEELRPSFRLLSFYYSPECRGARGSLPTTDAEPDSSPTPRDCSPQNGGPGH
Sequence of Mitogen-activated protein kinase 8 (Homo sapiens) (P45983 whole entry): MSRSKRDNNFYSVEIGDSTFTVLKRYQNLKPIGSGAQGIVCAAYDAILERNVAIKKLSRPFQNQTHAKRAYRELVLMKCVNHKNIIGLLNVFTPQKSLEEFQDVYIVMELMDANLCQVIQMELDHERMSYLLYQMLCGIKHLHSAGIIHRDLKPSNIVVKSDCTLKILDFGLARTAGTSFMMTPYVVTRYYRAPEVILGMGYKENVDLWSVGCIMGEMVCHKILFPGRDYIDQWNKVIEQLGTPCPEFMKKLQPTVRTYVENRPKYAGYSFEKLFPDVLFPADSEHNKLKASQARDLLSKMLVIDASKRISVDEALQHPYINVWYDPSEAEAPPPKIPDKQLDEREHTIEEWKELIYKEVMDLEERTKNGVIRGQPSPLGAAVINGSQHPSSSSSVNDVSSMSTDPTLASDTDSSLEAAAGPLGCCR
Sequence of Mitogen-activated protein kinase 9 (Homo sapiens) (P45984 whole entry, looked up): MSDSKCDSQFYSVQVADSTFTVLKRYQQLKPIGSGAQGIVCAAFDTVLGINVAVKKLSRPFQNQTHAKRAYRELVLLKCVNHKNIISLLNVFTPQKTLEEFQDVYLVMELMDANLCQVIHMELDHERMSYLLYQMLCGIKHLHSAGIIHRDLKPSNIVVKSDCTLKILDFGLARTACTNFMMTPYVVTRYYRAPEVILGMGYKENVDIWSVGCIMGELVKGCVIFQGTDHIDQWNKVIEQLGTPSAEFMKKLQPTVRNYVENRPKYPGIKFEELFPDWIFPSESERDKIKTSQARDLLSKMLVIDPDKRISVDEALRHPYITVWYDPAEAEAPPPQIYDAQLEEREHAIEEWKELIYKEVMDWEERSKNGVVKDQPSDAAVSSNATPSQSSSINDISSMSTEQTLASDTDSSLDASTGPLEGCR
Sequence of Tyrosine-protein kinase JAK2 (Homo sapiens) (O60674 whole entry): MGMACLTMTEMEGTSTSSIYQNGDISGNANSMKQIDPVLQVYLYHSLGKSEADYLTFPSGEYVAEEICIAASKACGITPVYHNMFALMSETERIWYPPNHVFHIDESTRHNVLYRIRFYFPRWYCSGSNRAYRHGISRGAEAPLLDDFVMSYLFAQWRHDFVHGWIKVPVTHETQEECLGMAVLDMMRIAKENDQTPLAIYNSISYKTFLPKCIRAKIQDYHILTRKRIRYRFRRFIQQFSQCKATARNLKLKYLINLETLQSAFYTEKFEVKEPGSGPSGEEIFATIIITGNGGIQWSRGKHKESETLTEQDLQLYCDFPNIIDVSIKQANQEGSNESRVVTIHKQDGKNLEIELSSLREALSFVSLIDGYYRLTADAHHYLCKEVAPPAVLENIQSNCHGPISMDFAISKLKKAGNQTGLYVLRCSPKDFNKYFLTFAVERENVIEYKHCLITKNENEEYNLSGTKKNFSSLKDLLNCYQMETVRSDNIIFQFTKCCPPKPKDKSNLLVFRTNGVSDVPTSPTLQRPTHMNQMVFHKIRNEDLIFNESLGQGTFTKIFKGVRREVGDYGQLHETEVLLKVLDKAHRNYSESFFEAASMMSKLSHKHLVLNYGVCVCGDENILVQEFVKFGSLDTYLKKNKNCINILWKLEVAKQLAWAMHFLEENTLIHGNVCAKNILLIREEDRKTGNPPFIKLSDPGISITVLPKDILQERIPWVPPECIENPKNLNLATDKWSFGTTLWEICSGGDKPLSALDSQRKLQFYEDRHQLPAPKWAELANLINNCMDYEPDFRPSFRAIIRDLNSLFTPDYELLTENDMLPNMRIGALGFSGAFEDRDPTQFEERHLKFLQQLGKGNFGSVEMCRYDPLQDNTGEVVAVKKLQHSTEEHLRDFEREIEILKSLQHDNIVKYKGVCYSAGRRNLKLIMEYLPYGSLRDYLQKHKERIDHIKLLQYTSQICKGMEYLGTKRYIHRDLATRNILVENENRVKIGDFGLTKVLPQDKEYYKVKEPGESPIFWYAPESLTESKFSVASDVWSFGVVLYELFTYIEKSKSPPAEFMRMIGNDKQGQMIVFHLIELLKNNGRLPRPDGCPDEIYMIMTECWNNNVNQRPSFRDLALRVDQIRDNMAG

On to `CC[n+]1c(/C=C/N(C)c2ccccc2)n(-c2ccccc2)c2ccc(-c3nc4ccccc4s3)cc21`, for which the residual activity was 86% in assay [1]; 100% in assay [2]; 92% in assay [3]; 96% in assay [4]; 92% in [5]; 113% in assay [6]. In addition, the residual activity in [7] is 78%; in assay [8] it was 111%; in assay [9], 87%; in assay [10], 101%; in assay [11] it was 92%; in assay [12] it was 121%. Also, the residual activity is 150% in assay [13]; 118% in assay [14]; 149% in assay [15]; 119% in assay [16]; 95% in assay [17]; 113% in assay [18]. Also, the residual activity in assay [19] turned out to be 102%; in assay [20] it was 91%.

For the compound `O=C(O)c1ccc2c3c1cccc3c(=O)n1c3ccccc3nc21`, the residual activity in assay [1] is 110%; in [2] it was 104%; in [3], 85%; in [4], 35%; in assay [5], 3%; in assay [6], 105%. The residual activity in assay [7] came out at 89%; in assay [8] it was 125%; in assay [9], 98%; in assay [10], 107%; in assay [11], 94%; in assay [12], 100%. The residual activity in [13] amounted to 40%; in [14], 46%; in assay [15] it was 9%; in [16], 105%; in assay [17] it was 79%; in [18] it was 83%. Besides, the figures for the residual activity in assay [19] and in assay [20] were 55% and 78%, respectively.

`O=C(Nc1cccc(Nc2nccc(Nc3cccc(C(F)(F)F)c3)n2)c1)C1CC1`: the residual activity stood at 12% in assay [1]; 86% in assay [2]; 97% in assay [3]; 81% in assay [4]; 82% in assay [5]; 50% in [6]. The residual activity in [7] was 44%; in [8] it was 13%; in assay [9] it was 1%; in assay [10], 96%; in assay [11] it was 56%; in assay [12], 19%. Moreover, the residual activity in assay [13] was 29%; in [14] it was 76%; in assay [15], 23%; in [16], 109%; in assay [17], 61%; in assay [18], 102%. Further, the residual activity in assay [19] amounted to 93%; in [20], 51%.

As to `Cc1nc2cc3nc(-c4cccs4)cnc3cc2n1C`, the residual activity in [1] worked out at 101%; in [2], 106%; in assay [3] it was 95%; in [4], 110%; in [5], 90%; in assay [6], 111%. Also, the residual activity was found to be 70% in [7]; 130% in assay [8]; 100% in assay [9]; 108% in assay [10]; 71% in assay [11]; 113% in assay [12]. The residual activity in assay [13] was 106%; in assay [14] it was 105%; in [15], 106%; in assay [16], 114%; in [17] it was 100%; in [18], 106%. Besides, the values for the residual activity in assay [19] and in [20] were 106% and 119%, respectively.

With `O=Nc1c(-c2c(O)[nH]c3ccccc23)[nH]c2ccccc12`, the residual activity was 10% in [1]; 35% in assay [2]; 19% in assay [3]; 60% in assay [4]; 11% in assay [5]; 41% in assay [6]. Further, the residual activity in [7] was found to be 6%; in [8] it was 2%; in [9], 1%; in assay [10] it was 19%; in [11], 1%; in assay [12] it was 92%. For the same compound, the residual activity in [13] was determined as 11%; in assay [14] it was 21%; in [15] it was 2%; in assay [16], 63%; in assay [17], 70%; in assay [18] it was 55%. Also, the residual activity in [19] turned out to be 17%; in assay [20], 7%.

Turning to `COc1ccc(OC)c2c(=S)c3ccccc3[nH]c12`, the residual activity was determined as 103% in assay [1]; 101% in assay [2]; 89% in assay [3]; 101% in assay [4]; 102% in assay [5]; 86% in [6]. Besides, the residual activity stood at 68% in assay [7]; 106% in [8]; 103% in assay [9]; 98% in assay [10]; 97% in assay [11]; 88% in assay [12]. The residual activity in [13] turned out to be 102%; in assay [14], 97%; in assay [15], 97%; in assay [16] it was 99%; in assay [17], 95%; in assay [18], 88%. In addition, the residual activity in [19] is 106%; in [20], 80%.

In the case of `CN(C)c1ccc(/C=C2\C(=O)Nc3ccccc32)cc1`, the residual activity in [1] came out at 65%; in assay [2], 93%; in assay [3], 71%; in assay [4] it was 118%; in assay [5], 91%; in assay [6], 92%. Further, the residual activity came out at 46% in assay [7]; 111% in [8]; 23% in [9]; 98% in assay [10]; 65% in [11]; 115% in assay [12]. In addition, the residual activity in [13] amounted to 83%; in [14], 86%; in [15], 32%; in [16] it was 106%; in assay [17], 93%; in assay [18], 102%. In addition, the residual activity in assay [19] is 98%; in assay [20], 110%.

Values taken from ChEMBL document CHEMBL2218924, “A broad activity screen in support of a chemogenomic map for kinase signalling research and drug discovery” (Biochem J, 2013).
